Compound activity deposited in PubChem BioAssay by several laboratories.
BaF3 parental: parental Ba/F3 cell viability inhibition, counter-screen for JAK2V617F inhibitor project, murine pro-B, CellTiter-Glo luminescence | actives 1.1% (n = 220,000) | CellTiter-Glo ATP luminescence | AID 1486, 2009 | inhibition, % at 5.6 µM;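 active means inhibition above a per-campaign cutoff, the mean inhibition of all tested compounds plus 3 SD, cut at about 27% in these data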
KLF5 inhibitor: KLF5 expression inhibitors, primary screen, DLD-1 cells, luminescence; DLD-1 KLF5 promoter-luciferase reporter; inhibition, % at 5 µM; actives 0.23% (n = 290,000);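 active means inhibition above a per-plate limit of that plate's mean compound inhibition plus 3 SD, cut at about 60% in these data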;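 further: higher means less KLF5 promoter-driven luciferase light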
APP 5UTR inh: inhibitors of APP translation via 5'UTR reporter, primary screen, APP 5'UTR luciferase, SH-SY5Y cells; SH-SY5Y APP 5'UTR-luciferase reporter, luminescence; inhibition, % at 2 µM; actives 0.82% (n = 190,000);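 active means inhibition above a set limit, derived from the sample mean plus 3 SD, cut at about 45% in these data; inconclusive means one replicate passes the limit while the other fails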
aSyn UTR inh: MLPCN primary screen, SNCA 5' untranslated region; alpha-synuclein 5'UTR reporter, inhibitor activity; inhibition, % (tested at 7.5 µM); actives 0.82% (n = 300,000); in the data active means inhibition above about 60%; inconclusive means no clear call, values can overlap the other calls;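 further: H4 neuroglioblastoma cells stably carrying SNCA 5'UTR luciferase fusion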
IEC-6 cytotox: cytotoxicity in IEC-6 intestinal epithelial cells, primary screen, cytotoxicity control for KLF5 inhibitor project, cell-based, luminescence; inhibition, % at 5 µM; IEC-6 cytotoxicity, luminescence viability; actives 0.78% (n = 290,000)
Ba/F3 V617F tox: reduced viability of JAK2V617F-dependent Ba/F3 cells, primary screen, JAK2V617F inhibitor project, cell-based, Ba/F3 EpoR-JAK2V617F, luminescence. ATP luminescence. inhibition, % at 5.6 µM. actives 1.1% (n = 220,000);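 active means inhibition above the campaign mean plus 3 SD over all tested compounds, cut at about 24% in these data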;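 further: cytokine-independent growth of Ba/F3 cells driven by EpoR plus mutant JAK2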
IEC-6 tox confirm: cytotoxic compounds in IEC-6 epithelial cells, confirmation, cytotoxicity control, cell-based, luminescence. IEC-6 rat intestinal epithelial viability. actives 63% (n = 1,900). shares compounds with IEC-6 cytotox. inhibition, % at 5 µM
Of the large screens only hits and unclear results are named; the others gave an inactive call (follow-up assays come after a bar, where shown). Hits are enriched below; roughly 2.2% of the tested compounds scored in any of these assays. Unless noted, no stated cut-off is given here; in the data, active means inhibition above about 22%; inactive means the rest.

O=C(O)C1Cc2ccccc2CN1C(=O)c1ccco1 (configuration not stated)	none (no result: BaF3 parental, APP 5UTR inh, Ba/F3 V617F tox)
Cc1cc(C(=O)COc2cccnc2[N+](=O)[O-])c(C)n1Cc1ccco1	none
CCC(=O)c1cn([C@@H](CCC(OC)OC)CC(=O)OC(C)(C)C)cc1CC	none (no result: BaF3 parental, KLF5 inhibitor, APP 5UTR inh, IEC-6 cytotox, Ba/F3 V617F tox)
CN(/N=C/c1ccc(N(C)C)cc1)C1=NS(=O)(=O)c2ccccc21	IEC-6 cytotox 37.9 (no result: BaF3 parental, APP 5UTR inh, Ba/F3 V617F tox) | IEC-6 tox confirm inactive
CCOC(=O)C1CCCN(Cc2cc(=O)oc3cc(C)ccc23)C1 (configuration not stated)	none
COc1ccc(OC)c(/C=N\NC(=O)c2ccc(-c3ccccc3)cc2)c1	none (no result: BaF3 parental, APP 5UTR inh, aSyn UTR inh, Ba/F3 V617F tox)
Cc1ccc(NC(=O)CN2C(=O)CSc3ccc(S(=O)(=O)N4CCCCC4)cc32)cc1	none (no result: BaF3 parental, APP 5UTR inh, Ba/F3 V617F tox)
COc1cc(NC(=O)c2cc(-c3ccccc3Cl)on2)cc(OC)c1OC	IEC-6 cytotox 55 (no result: BaF3 parental, APP 5UTR inh, Ba/F3 V617F tox) | IEC-6 tox confirm 33
O=C(NCC1CCN(Cc2ccc(F)cc2)CC1)Nc1cc(F)ccc1F	none (no result: BaF3 parental, APP 5UTR inh, Ba/F3 V617F tox)
Clc1ccc(OCCN2CCN(c3ncnc4sccc34)CC2)cc1	BaF3 parental 73, IEC-6 cytotox 26, Ba/F3 V617F tox 66 | IEC-6 tox confirm inactive
O=C(Nc1nc2ccccc2s1)c1ccc([N+](=O)[O-])o1	IEC-6 cytotox 86 (no result: BaF3 parental, APP 5UTR inh, Ba/F3 V617F tox) | IEC-6 tox confirm 30
C=CCSc1nccc(-c2nn(-c3ccc(C)cc3)ccc2=O)n1	BaF3 parental 46.3, APP 5UTR inh 88.1, IEC-6 cytotox 39.1, Ba/F3 V617F tox 36.8 | IEC-6 tox confirm 34.0
FC(F)(F)c1cnc(Sc2nnc(-c3cccs3)n2CC2CCCO2)c(Cl)c1 (configuration not stated)	IEC-6 cytotox 25 | IEC-6 tox confirm 34
Cc1cccc(Nc2nc(NCc3ccco3)nc(N3CCOCC3)n2)c1	IEC-6 cytotox 31 | IEC-6 tox confirm inactive
COc1cccc(NC(=O)Nc2nc(-c3ccc(OC)c(OC)c3)cs2)c1	IEC-6 cytotox 24.5 (no result: BaF3 parental, APP 5UTR inh, Ba/F3 V617F tox) | IEC-6 tox confirm inactive
CCOC(=O)c1cnc(-n2nc(C)cc2C)nc1NCc1ccccc1	none
Cc1cc(NC(=O)CSc2nc3c(C)cccc3cc2C#N)no1	IEC-6 cytotox 22.8 (no result: BaF3 parental, APP 5UTR inh, Ba/F3 V617F tox) | IEC-6 tox confirm inactive
CCC(=O)N1CCN(c2ccc(Cl)cc2NC(=O)c2ccc([N+](=O)[O-])o2)CC1	IEC-6 cytotox 34 (no result: BaF3 parental, APP 5UTR inh, Ba/F3 V617F tox) | IEC-6 tox confirm inactive
Cc1ccc(NC(=O)c2ccc(Cl)cc2[N+](=O)[O-])nc1	BaF3 parental 63.9, IEC-6 cytotox 38.0, Ba/F3 V617F tox 74.4 | IEC-6 tox confirm 48.7
Cc1cc([N+](=O)[O-])ccc1NC(=O)CSc1nncn1-c1ccccn1	none (no result: BaF3 parental, APP 5UTR inh, Ba/F3 V617F tox)
O=[N+]([O-])c1cccnc1S(=O)(=O)c1ccccc1	IEC-6 cytotox 40.6 (no result: BaF3 parental, APP 5UTR inh, Ba/F3 V617F tox) | IEC-6 tox confirm inactive
CC(C)N(Cc1nccn1C)C(=O)c1cc(COc2ccc3ncccc3c2)on1	none
N#CC1=C(N)Oc2cc(N)ccc2C1c1cccc(Br)c1 (configuration not stated)	aSyn UTR inh 119, IEC-6 cytotox 81 (no result: BaF3 parental, APP 5UTR inh, Ba/F3 V617F tox) | IEC-6 tox confirm 54
O=C(Nc1ccc(Cl)c(S(=O)(=O)N2CCOCC2)c1)c1cn2ccccc2n1	none
CCOC(=O)N1CCN(S(=O)(=O)c2c[nH]c(C(=O)OC)c2)CC1	none (no result: BaF3 parental, APP 5UTR inh, Ba/F3 V617F tox)
CCCCCCCn1ccc(=N)cc1	BaF3 parental 77.3, aSyn UTR inh inconclusive, IEC-6 cytotox 23.4, Ba/F3 V617F tox 97.2 | IEC-6 tox confirm 32.0
CCC(C)NC(=O)c1ccc2c(c1)S(=O)(=O)c1ccccc1C2=O (configuration not stated)	none (no result: BaF3 parental, APP 5UTR inh, Ba/F3 V617F tox)
CCc1nn(C(C)C(=O)N2CCN(c3ccc(OC)cc3)CC2)c(=O)c2cc3occc3n12 (configuration not stated)	IEC-6 cytotox 44 (no result: BaF3 parental, APP 5UTR inh, Ba/F3 V617F tox) | IEC-6 tox confirm 24
O=C(/C=C/c1ccccc1)OCCN1C(=O)c2ccccc2C1=O	none (no result: BaF3 parental, APP 5UTR inh, Ba/F3 V617F tox)
Cc1[nH]c2ccccc2c1/C=N/Nc1nncn1N	IEC-6 cytotox 102 (no result: aSyn UTR inh) | IEC-6 tox confirm inactive
Cc1cccc(Nc2c3c(nc4ccccc24)CCC3)c1	none (no result: APP 5UTR inh)
CCN1C(=C(C#N)C#N)C=Cc2cc(C)ccc21	none
